# From PubChem BioAssay (NCI)
# About 83,000 compounds went through this panel and 20% of them were active in at least one assay; those are over-represented in the sample as a whole.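 For each line, cells grew in 96-well plates with the test compound present at a single concentration for 48 hours.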 Unmarked numbers belong to inactive results. Activity calls are given as the source filed them.
# System: MDA-MB-435 melanoma
# Assay: NCI-60 one-dose screen, 48 h (100 = growth as untreated, 0 = no growth, -100 = all killed)
# Details: 10 µM unless noted
# Procedure: Growth inhibition of the MDA-MB-435 human Melanoma tumor cell line is measured as a screen for anti-cancer activity. Cells are grown in 96 well plates and exposed to the test compound for 48 hours. Compounds are tested at a single concentration, which is 10^-5 M for most compounds. The reported endpoint is percent growth (GI% or GIPRCNT), where numbers from 0 - 100% represent growth inhibition, and numbers from -100% - 0 represent cell death. For example, a value of 40 represents 60% growth inhibition. A value of 0 means no net growth occurred over the course of the experiment. A value of -40 indicates 40% of cells at the beginning of the experiment died by the end of the experiment. A value of -100 means all cells are dead at the end of the experiment.
# NCI-60 Human Tumor Cell Lines Screen was performed using the standard one-dose NCI protocol, which is described in more detail at https://dtp.cancer.gov/discovery_development/nci-60/default.htm.
# Compounds with GIPRCNT values below 10 were considered active. Activity score was based on GIPRCNT using the following formula: […]
# Score is 0 for GIPRCNT values of 100 or above, 50 for GIPRCNT values of 0, and 100 for GIPRCNT values of -100.
row,Compound,growth
1,Cc1cn(-c2cc(C(=O)Nc3cccc(-n4ccc5c(NC(=O)c6ccccc6)nccc54)c3)cc(C(F)(F)F)c2)cn1,-14.9% (active)
2,CCCc1nn2c(CCC(=O)c3nc4ccc([N+](=O)[O-])cc4[nH]3)nnc2s1,103%
3,CC(C(=O)O)N1C(N)=NNC1c1ccccc1O (stereo not given),104%
4,CCOC(=O)n1cnc2c(Cl)ncnc21,111%
5,CCOC(=O)C1CSC(C)(C(=O)OCC)N1 (stereo not given),103%
6,CCCCN(CCCC)c1ccc(C(=N)c2ccc(N(C)C)cc2)cc1,-74.1% (active)
7,C=C1C(=O)O[C@H]2[C@H]1CC/C(COC(=O)c1ccc3ccccc3c1)=C\CC[C@@]1(C)O[C@@H]21,-73.8% (active)
8,O=C1CCC(=O)N1C1CCCCC1,99.5%
9,CC(C)C1(C(C)C)NC(=O)NC1=O,114%
10,CC1(C)N=C(N)N=C(N)N1c1ccc(OCC(=O)Nc2ccccc2)c(Cl)c1,25.2%
11,CN1CCN(Cn2nc(-c3cc(F)c(Cl)cc3Cl)n(/N=C/c3ccc(N(C)C)cc3)c2=S)CC1,-7.65% (active)
12,c1ccc([Se]CCCN2CCN(CCC[Se]c3ccccc3)CC2)cc1,-44.2% (active)
13,Cc1ccc[n+](CC(=O)c2cccc3ccccc23)c1,102%
14,CC1CCc2cc(F)cc3c(=O)c(C(=O)O)cn1c23 (stereo not given),94.8%
15,O=C1OC(=O)C2C3CC(c4ccccc43)C12 (stereo not given),104%
16,O=S(=O)(Nc1cccc2cc(OS(=O)(=O)c3ccccc3)ccc12)c1ccccc1,-13.8% (active)
17,Cc1cn(C2CC(N=[N+]=[N-])C(COP(=O)(O)OP(=O)(O)OP(=O)(O)O)O2)c(=O)[nH]c1=O (stereo not given),107%
18,COc1ccccc1C(OC(C)=O)OC(C)=O,104%
19,CC(=O)Nc1ccc([I+]c2ccc([N+](=O)[O-])cc2)cc1,109%
20,CCCCn1c(-c2cccc(OC)c2)nc2cc(OC)c(OC)cc2c1=O,115%

row,Compound,growth
1,O=C(NCCNc1nccc(-c2c(-c3cccc(O)c3)nc3sccn23)n1)Nc1cc(C(F)(F)F)cc(C(F)(F)F)c1,9.9% (active)
2,Nc1ncnc2c1c(C(F)(F)F)cn2[C@@H]1O[C@H](CO)[C@@H](O)[C@H]1O,12.3%
3,COc1ccc2c(c1)OC(N(C(C)=O)C(C)=O)=C(C#N)C2c1ccc(F)cc1 (stereo not given),-29.2% (active)
4,CC(Cc1cccc(C(F)(F)F)c1)NCCOC(=O)c1ccccc1 (stereo not given),102%
5,CC(C)[C@@H]1NC(=O)[C@]2(C)CSC(=N2)c2ccnc(c2)CNC(=O)C[C@@H](/C=C/CCS)OC1=O,5.07% (active)
6,COc1cc(/C=C/C(=O)c2c(C)[n+]([O-])c3ccccc3[n+]2[O-])ccc1O,78.6%
7,CCCCNc1cc(C(=O)O)cc(S(N)(=O)=O)c1Oc1ccccc1,99.3%
8,[2H]c1nc(Nc2ncc(F)c(-c3cc(F)c4nc(C)n(C(C)C)c4c3)n2)c([2H])c([2H])c1CN1CCN(CC)CC1,51.9%
9,CCOC(=O)c1cnc2c(OC)ccc(OC)c2c1Cl,104%
10,O=C(Nc1cccc(-n2ccc3c(NC(=O)c4ccccc4)nccc32)c1)Nc1cc(C(F)(F)F)cc(C(F)(F)F)c1,-34.1% (active)
11,ClC1c2ccccc2CCc2ccccc21,110%
12,O=C(Nc1ccccc1Cl)c1c[nH]c(=O)c(-c2ccc(N3CCCOC4(CC4)C3)cc2)c1,56.4%
13,COc1ccc(-c2cc3ccc(N(C)C)cc3nc2N)c(F)c1,13.9%
14,COc1ccc(CNc2nc3ccccc3c3c(=O)c4ccccc4sc23)cc1OC,91.7%
15,O=C1C(Cl)=C(Nc2cccc3cc4ccccc4nc23)C(=O)c2ccccc21,59%
16,C=CC(=O)NC(=O)Nc1ccccc1Cl,82.4%
17,O=c1c2ccccc2sc2c(NCCCNCCO)nc3ccccc3c12,5.01% (active)
18,c1cncc(-c2nc3ccccc3[nH]2)c1,121%
19,CCCOC(=O)c1ccc([N+](=O)[O-])o1,107%
20,CC(=O)c1cc2c(c(O)c1C)C(=O)C(=O)c1c(O)cccc1-2,-84.3% (active)
